Test results reported in PubChem BioAssay AID602144 (Vanderbilt Specialized Chemistry Center, 2011).
Active and inactive are the calls of the source. Cut-off read from the data, not from the text of the source: active = remaining activity below about 50%; inactive = the rest.

target: Phospholipase D1 (Homo sapiens) (UniProt Q13393); test: PLD1 inhibitors in cells, Calu-1 cells, single concentration (AID 602144); conditions: cellular PLD1 activity, active compounds read low;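 note: tested at 200 nM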
Sequence (Q13393 whole entry, looked up): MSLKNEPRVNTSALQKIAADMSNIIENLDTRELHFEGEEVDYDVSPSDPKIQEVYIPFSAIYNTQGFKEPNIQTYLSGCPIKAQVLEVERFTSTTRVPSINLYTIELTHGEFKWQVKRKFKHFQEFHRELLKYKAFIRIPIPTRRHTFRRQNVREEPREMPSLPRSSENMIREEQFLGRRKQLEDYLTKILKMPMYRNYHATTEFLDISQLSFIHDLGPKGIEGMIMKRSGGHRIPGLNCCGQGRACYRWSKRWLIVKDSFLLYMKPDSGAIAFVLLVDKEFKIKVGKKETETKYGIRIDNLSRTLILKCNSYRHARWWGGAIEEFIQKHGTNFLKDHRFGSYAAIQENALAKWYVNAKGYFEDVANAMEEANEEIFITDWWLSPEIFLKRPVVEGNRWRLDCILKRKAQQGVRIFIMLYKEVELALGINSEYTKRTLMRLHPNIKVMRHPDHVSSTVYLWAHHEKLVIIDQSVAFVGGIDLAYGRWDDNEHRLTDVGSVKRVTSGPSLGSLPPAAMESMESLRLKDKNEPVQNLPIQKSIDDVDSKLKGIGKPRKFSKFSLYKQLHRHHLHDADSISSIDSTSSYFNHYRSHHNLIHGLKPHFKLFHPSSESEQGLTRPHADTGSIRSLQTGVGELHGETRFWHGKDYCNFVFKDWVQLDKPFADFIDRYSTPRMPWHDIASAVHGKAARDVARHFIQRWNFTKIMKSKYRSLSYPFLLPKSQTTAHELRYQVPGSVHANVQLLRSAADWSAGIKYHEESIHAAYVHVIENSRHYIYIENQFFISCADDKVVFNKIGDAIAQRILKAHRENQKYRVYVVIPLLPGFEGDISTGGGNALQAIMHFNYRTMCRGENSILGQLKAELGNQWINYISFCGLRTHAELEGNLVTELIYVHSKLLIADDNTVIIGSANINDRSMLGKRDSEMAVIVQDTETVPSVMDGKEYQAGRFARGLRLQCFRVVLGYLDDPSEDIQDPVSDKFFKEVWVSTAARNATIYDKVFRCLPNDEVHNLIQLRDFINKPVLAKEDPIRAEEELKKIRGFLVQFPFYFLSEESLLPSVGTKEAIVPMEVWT
Sequence (Q13393 whole entry, looked up): as above

`Cc1ccc(C(=O)NCCN2CCN(c3ccncc3)CC2)cc1` was tested. Which remaining activity did it give?
Its remaining activity is 148% (inactive).

Which remaining activity does the source give for `C[C@@H](CN1CCC(n2nnc3cc(C(F)(F)F)ccc32)CC1)NC(=O)c1ccc2ccccc2c1` here?
The remaining activity was 65.2% (inactive).

`C[C@@H](CN1CCC(n2c(=O)[nH]c3cc(-c4ccc(C(F)(F)F)cc4)ccc32)CC1)NC(=O)[C@H]1C[C@@H]1c1ccccc1` was tested. Which remaining activity did it give?
Its remaining activity is 63.9% (inactive).

Which remaining activity does the source give for `O=C(NCCN1CCN(c2ncccn2)CC1)c1ccc2ccccc2c1` here?
Its remaining activity is 118% (inactive).

With `O=C(NCCN1CCC(n2c(=O)[nH]c3ccccc32)CC1)c1cc([N+](=O)[O-])cc([N+](=O)[O-])c1` as the molecule, how does the remaining activity read?
The remaining activity was 50% (active).

With `O=C(NCCN1CCC(n2c(=O)[nH]c3ccccc32)CC1)c1ccc2cccc3c2c1CC3` as the molecule, how does the remaining activity read?
Its remaining activity is 93.4% (inactive).

For `C[C@@H](CN1CCC2(CC1)CN(S(C)(=O)=O)c1ccccc12)NC(=O)c1cnc2ccccc2c1`, which remaining activity is on record?
Its remaining activity is 118% (inactive).

For `CC(C)[C@@H](CN1CCC(n2c(=O)[nH]c3ccccc32)CC1)NC(=O)c1ccc(F)cc1`, which remaining activity is on record?
Its remaining activity is 103% (inactive).

`O=C(NCCN1CCC2(CC1)CCN(c1ccccc1)C2=O)c1ccc2ccccc2c1` was tested. Which remaining activity did it give?
Its remaining activity is 113% (inactive).

How did the remaining activity turn out when `O=C(NCCN1CCC(n2c(=O)[nH]c3ccccc32)CC1)C1CCCCCCCCCC1` was run?
The remaining activity was 85.9% (inactive).

With `O=C(N[C@@H](Cc1ccccc1)CN1CCC(n2c(=O)[nH]c3ccccc32)CC1)c1ccc2ccccc2c1` as the molecule, how does the remaining activity read?
Its remaining activity is 113% (inactive).

How did the remaining activity turn out when `O=c1[nH]c2ccccc2n1C1CCN(CCNS(=O)(=O)c2ccc([N+](=O)[O-])cc2)CC1` was run?
Its remaining activity is 119% (inactive).

`NCCN1CCC(n2c(=O)[nH]c3cc(Cl)ccc32)CC1` (tested in a mixture with another compound) was tested. Which remaining activity did it give?
The remaining activity was 62.4% (inactive).

With `C[C@@H](CN1CCC(n2c(=O)[nH]c3cc(-c4ccsc4)ccc32)CC1)NC(=O)[C@H]1C[C@@H]1c1ccccc1` as the molecule, how does the remaining activity read?
The remaining activity was 41.3% (active).

With `C[C@H](CN1CCC2(CC1)CNCc1ccccc12)NC(=O)c1cnc2ccccc2c1` as the molecule, how does the remaining activity read?
Its remaining activity is 69% (inactive).

`C[C@@H](CN1CCC2(CC1)CN(S(C)(=O)=O)c1ccccc12)NC(=O)[C@H]1C[C@@H]1c1ccccc1` was tested. Which remaining activity did it give?
The remaining activity was 148% (inactive).

`CC(C)[C@@H](CN1CCC(n2c(=O)[nH]c3ccccc32)CC1)NC(=O)c1ccc2ccccc2c1` was tested. Which remaining activity did it give?
Its remaining activity is 84.6% (inactive).

For `O=C(NCCN1CCC(c2nc3ccccc3[nH]2)CC1)c1ccc2ccccc2c1`, which remaining activity is on record?
The remaining activity was 101% (inactive).

How did the remaining activity turn out when `O=C(NCCN1CCC(n2c(=O)[nH]c3ccccc32)CC1)Nc1cccc(C(F)(F)F)c1` was run?
Its remaining activity is 135% (inactive).

With `O=c1[nH]c2ccccc2n1C1CCN(CCNS(=O)(=O)c2cccc(C(F)(F)F)c2)CC1` as the molecule, how does the remaining activity read?
The remaining activity was 111% (inactive).

How did the remaining activity turn out when `O=C(C1C[C@@H]1c1ccccc1)N1CCC2(CC1)C(=O)NCN2c1ccccc1` (stereo not given in full) was run?
The remaining activity was 86% (inactive).

How did the remaining activity turn out when `O=C(NCCN1CCC2(CCc3ccccc32)CC1)c1ccc2ccccc2c1` was run?
Its remaining activity is 124% (inactive).

With `O=C(NCCN1CCC2(C=Cc3ccccc32)CC1)c1ccc2ccccc2c1` as the molecule, how does the remaining activity read?
Its remaining activity is 127% (inactive).

For `COc1cc(C(=O)NCCN2CCN(c3ccncc3)CC2)ccc1N`, which remaining activity is on record?
Its remaining activity is 90.7% (inactive).

For `O=C(NCCN1CCC(n2c(=O)[nH]c3ccccc32)CC1)c1ccc(Cc2ccccc2)cc1`, which remaining activity is on record?
The remaining activity was 91.5% (inactive).

How did the remaining activity turn out when `O=C(Cc1ccc2ccccc2c1)NCCN1CCC(n2c(=O)[nH]c3ccccc32)CC1` was run?
The remaining activity was 87.7% (inactive).

For `O=C(c1ccc(Cl)cc1)N(CCN1CCC(n2c(=O)[nH]c3ccccc32)CC1)C(=O)c1ccc(Cl)cc1`, which remaining activity is on record?
Its remaining activity is 63.9% (inactive).

How did the remaining activity turn out when `O=C1c2ccccc2C(=O)N1CCCN1CCC(c2nc3ccccc3[nH]2)CC1` was run?
Its remaining activity is 95.3% (inactive).

`C[C@@H](CN1CCC2(CC1)CCN(C)C2=O)NC(=O)c1ccc2ccccc2c1` was tested. Which remaining activity did it give?
Its remaining activity is 122% (inactive).

`Cn1c(=O)n(C2CCN(CCNC(=O)c3ccc(F)cc3)CC2)c2ccccc21` was tested. Which remaining activity did it give?
The remaining activity was 84.4% (inactive).

`C[C@@H](CN1CCC(n2c(=O)[nH]c3ccc(F)cc32)CC1)NC(=O)c1ccc(F)c(F)c1` was tested. Which remaining activity did it give?
Its remaining activity is 13.7% (active).

How did the remaining activity turn out when `O=C(NCCN1CCC(n2c(=O)[nH]c3ccccc32)CC1)c1cc2ccc3ccccc3c2c2ccccc12` was run?
The remaining activity was 76.6% (inactive).

With `O=C(NCCN1CCC(n2c(=O)[nH]c3cc(I)ccc32)CC1)C1CC1c1ccccc1` (stereo not given) as the molecule, how does the remaining activity read?
Its remaining activity is 16.1% (active).

With `C[C@@H](CN1CCC(n2c(=O)[nH]c3cc(I)ccc32)CC1)NC(=O)C1CC1c1ccccc1` (stereo not given in full) as the molecule, how does the remaining activity read?
The remaining activity was 19.9% (active).

How did the remaining activity turn out when `C[C@@H](CN1CCC(n2c(=O)[nH]c3ccccc32)CC1)NC(=O)c1ccc(C(F)(F)F)cc1` was run?
Its remaining activity is 36.5% (active).
